Test results taken from the supplement of paper PMC3334620.
Over roughly 33,000 sequences, “E-score (-0.5 to 0.5)” has its median near -0.011; the highest 2% begin near 0.28. Only a selection was taken, and the highest values are over-represented in it overall.

Molecular target: T1, Gcr1 (UniProt P07261)
T1 sequence: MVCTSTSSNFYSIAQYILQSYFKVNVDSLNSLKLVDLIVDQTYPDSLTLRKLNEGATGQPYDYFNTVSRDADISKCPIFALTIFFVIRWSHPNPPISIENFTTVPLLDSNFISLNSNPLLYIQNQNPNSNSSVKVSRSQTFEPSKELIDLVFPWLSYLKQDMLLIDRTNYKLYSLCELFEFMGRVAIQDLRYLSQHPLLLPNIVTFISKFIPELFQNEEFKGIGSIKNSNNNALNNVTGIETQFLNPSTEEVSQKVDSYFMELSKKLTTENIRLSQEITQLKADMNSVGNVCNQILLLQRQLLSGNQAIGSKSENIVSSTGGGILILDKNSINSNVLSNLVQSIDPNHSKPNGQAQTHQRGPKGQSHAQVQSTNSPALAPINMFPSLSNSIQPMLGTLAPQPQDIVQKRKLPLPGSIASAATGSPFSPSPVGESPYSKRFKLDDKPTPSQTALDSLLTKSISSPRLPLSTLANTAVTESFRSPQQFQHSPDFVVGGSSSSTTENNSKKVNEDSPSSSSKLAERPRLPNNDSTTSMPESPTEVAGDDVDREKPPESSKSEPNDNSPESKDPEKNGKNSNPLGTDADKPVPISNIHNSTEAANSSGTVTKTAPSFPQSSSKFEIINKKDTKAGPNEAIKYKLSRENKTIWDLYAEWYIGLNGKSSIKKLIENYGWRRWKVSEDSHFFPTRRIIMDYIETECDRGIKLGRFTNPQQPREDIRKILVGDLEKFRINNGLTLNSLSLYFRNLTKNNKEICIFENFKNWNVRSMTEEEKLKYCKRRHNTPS
Experiment: PBM E-score (8-mer binding enrichment) (E-score (-0.5 to 0.5)); higher = stronger / more preferred TF binding
Conditions: protein concentration: 100 nM; construct: GST-full length
Method in brief: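 Universal all-10-mer Agilent arrays, double-stranded by primer extension on fresh or once-stripped slides, were probed with about 100-200 nM GST-tagged yeast transcription factors made by PURExpress. Fluorescent anti-GST detected bound protein, and masliner normalised the scans. E-scores from the Universal PBM Analysis Suite were given to each ungapped eight-base word pooled with its reverse complement.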

Row | Sequence | PBM E-score
1 | ATGGGTGG | -0.0217
2 | ACACGCAA | 0.127
3 | AAGGAAGC | 0.452
4 | CTGGATCC | 0.346
5 | GGTTCCAA | 0.391
6 | AAGCAGAT | -0.03
7 | AAGCGATC | -0.135
8 | CAGATAAC | -0.13
9 | CCATCCGA | -0.0665
10 | AAAAGTAT | -0.0691
11 | CCCGTCTC | -0.0723
12 | CGGCGCTA | -0.00295
13 | TAGGCGCA | 0.225
14 | AGACGCTG | 0.254
15 | CGCATCCC | 0.319
16 | CTCCAATA | 0.075
17 | GCGCTTAC | -0.17
18 | CTAGTGGC | 0.106
19 | GCACGCTA | -0.0819
20 | AGTGGTAG | 0.318
21 | CACCCGGA | 0.136
22 | CGGGATTC | 0.39
23 | GAGAAGCA | 0.111
24 | AGATACCA | 0.246
25 | AGCATCCG | 0.372

Row | Sequence | PBM E-score
26 | GACGCCCC | 0.0383
27 | CCTTCTAA | -0.0438
28 | GAGCTAGC | -0.122
29 | AGTTGCCA | 0.134
30 | GCTGTAGA | -0.0143
31 | CCTACGGC | -0.146
32 | AGGCACTA | -0.113
33 | GCGATCCC | 0.0838
34 | CAGGATGC | 0.446
35 | ATTGGAAA | 0.0513
36 | CAGCAGCA | 0.00017
37 | GTTTGGGA | -0.0986
38 | CCACTACG | 0.323
39 | TGAGGGAA | -0.101
40 | TGCACCCA | 0.151
41 | ACCAGGAA | 0.0492
42 | ATCCCCGA | 0.0266
43 | AACTGATC | -0.114
44 | ACCGCCAT | -0.181
45 | AGAATCCC | 0.321
46 | ACTCTAGG | -0.0525
47 | ATAGGAAA | -0.0777
48 | AGATGCCT | 0.17
49 | GAGGTTCC | 0.269
50 | AAAAGTGG | 0.381

Row | Sequence | PBM E-score
51 | ATAAGTGA | -0.119
52 | GAGGAATC | 0.345
53 | CGTCCAAA | 0.33
54 | CCCAAATC | 0.238
55 | AATTGTTA | 0.116
56 | CAACTTCA | -0.0643
57 | AGCAGCCG | 0.285
58 | GGTTGCCA | 0.377
59 | ACGCAGAG | -0.141
60 | ATAAGACG | 0.192
61 | AAACCAGA | 0.0613
62 | AGTCTCGC | -0.154
63 | ACGCGTCA | -0.171
64 | CAGAGGAA | 0.0251
65 | GTTACCCA | -0.141
66 | TCAGCCAA | -0.102
67 | CCGGCAGG | -0.253
68 | GATACTGC | -0.205
69 | CATGGTGC | 0.0809
70 | ACGCGCAT | -0.0657
71 | CTAGGAAC | 0.149
72 | AGATGCCA | 0.385
73 | GAAGCTAC | 0.323
74 | GGCCCCCA | 0.231
75 | AAGCCTTC | -0.191

Row | Sequence | PBM E-score
76 | CTGGACGA | -0.0396
77 | CCATCCGG | -0.0299
78 | AGAGGAAG | 0.385
79 | AATACAGT | -0.0143
80 | AGAGGAAC | 0.177
81 | AACCTAAG | -0.0759
82 | CCGGTACG | -0.0393
83 | AAATTTGC | 0.109
84 | GGCTTTCA | -0.109
85 | AGCTTATG | 0.0485
86 | AATCTGGT | 0.281
87 | AGCACCCT | 0.277
88 | AGCGTCAA | 0.0252
89 | AAGAAGAT | 0.338
90 | CCCATTTC | -0.0272
91 | CCAGCCAC | 0.0313
92 | AGAACCTA | 0.0206
93 | ACCTGTAC | 0.0266
94 | AGTAGCAA | 0.111
95 | CGACTGGA | 0.316
96 | CCTTCTAC | 0.0671
97 | AACGAAGC | 0.00062
98 | CATGCCGA | 0.041
99 | CTAGGGTC | 0.00957
100 | CCTTCGTA | 0.00994

Row | Sequence | PBM E-score
101 | CGAAGCCA | 0.272
102 | CCGGCGTC | 0.402
103 | GCTGGACA | -0.0923
104 | AGCGTCTA | 0.307
105 | CAAGGAAC | 0.0885
106 | GATGCGGC | 0.299
107 | AGACGCCG | 0.421
108 | ATAGTAAG | -0.0276
109 | CTGGATTC | 0.361
110 | ATGCGCCC | 0.0661
111 | AAAGCCTC | -0.0619
112 | CTGGTATA | -0.0854
113 | TATGCCAA | -0.104
114 | ATTACTGA | -0.0681
115 | ACTGCCAC | 0.101
116 | TCACTGGA | 0.219
117 | CTCATTCC | 0.0687
118 | CCCCGCCC | 0.338
119 | GGCGGGGA | 0.304
120 | CGGACGTC | 0.134
121 | ACGGCTCG | -0.105
122 | AAGCATCC | 0.404
123 | GCACCATA | 0.228
124 | CTATGCGA | -0.14
125 | GATGCCCA | 0.378

Row | Sequence | PBM E-score
126 | AACACCGT | -0.132
127 | CCGGAATC | 0.219
128 | GGGCGCGA | 0.187
129 | CCATTTAC | 0.0873
130 | TATTGGGA | -0.02
131 | AGACGGAG | -0.0738
132 | TCCAAAGA | 0.0425
133 | CCACGCCG | -0.106
134 | AGAAGTTA | 0.0491
135 | GGTATCGA | 0.00098
136 | ACGCTGCA | 0.0243
137 | AGTTGCAA | -0.105
138 | TAAAGAGA | 0.0201
139 | AGATCCAC | 0.183
140 | CGGGACCA | 0.00102
141 | CCTGTAGA | 0.283
142 | ATCGATCC | -0.0388
143 | TCATCTAA | -0.0664
144 | TCGCCGCA | 0.0198
145 | CAGGAATG | 0.115
146 | CCCTGTAG | 0.107
147 | CAGGTCAA | -0.173
148 | GGGGTCCA | 0.0846
149 | AAAGGAAC | 0.219
150 | AGTGGAAA | 0.0918

Row | Sequence | PBM E-score
151 | GGATTCCC | 0.418
152 | CCATCTAA | 0.0606
153 | AGCGGGCA | -0.156
154 | ATTGCCGA | -0.127
155 | AGTGGTGA | 0.0333
156 | TGAAAGCA | 0.00794
157 | GGCTGCCA | 0.418
158 | AGTAACCG | 0.184
159 | AACTTCCA | 0.349
160 | CCATCCCC | 0.0989
161 | ACAGCAGA | -0.0557
162 | CGACGTCC | 0.0613
163 | AGATGCTC | 0.0444
164 | CCGCATCG | -0.0819
165 | CGCAATTC | 0.0283
166 | CGTCGGTA | -0.15
167 | AACTAGTT | 0.0246
168 | ACACTAGG | -0.176
169 | GCGTCTCA | 0.146
170 | TAACCATA | 0.0179
171 | CCGGAACC | 0.325
172 | AAAATGGG | 0.29
